Consider 22 compounds from PubChem BioAssay (Tox21).

Unmarked numbers belong to inactive results. Activity calls are given as the source filed them. Calls follow the shape of the dose curve; as a rule, active = well fitted curve in the direction sought with a large enough effect in the repeat runs; inconclusive = weak or mixed curves; inactive = flat fitted curve, though single readings scatter.
% is scaled to controls: 0 for no effect and ±100 for the full control effect.

A short description of the test: qHTS assay to test for compound auto fluorescence at 460 nm (blue) in HEK293 cell free culture (AID 720681). The following applies: cell-free medium, autofluorescence 405/460 nm (blue); series mostly up to 91.3 µM; fluorescence, % of fluorescent control: at the top concentration. Summed up:
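Test compounds were pinned into cell-free culture medium (DMEM with 10% FBS) and fluorescence was read directly at Ex/Em 405/460 nm. Signals were expressed as fluorescence equivalents of triamterene, with DMSO vehicle as control.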
Turning to `CSC(=O)c1c(C(F)F)nc(C(F)(F)F)c(C(=O)SC)c1CC(C)C`, the “fluorescence, % of fluorescent control” value is 0.113%.
Turning to `CCOP(=O)(OCC)Oc1cc(C)nc(C(C)C)n1`, the “fluorescence, % of fluorescent control” value is 0.0975%.
For `CCOP(=O)(Sc1ccccc1)Sc1ccccc1`, the “fluorescence, % of fluorescent control” value is -0.262%.
The same measure, in the same setting: the same measure for `CCC1COC(Cn2cncn2)(c2ccc(Cl)cc2Cl)O1` (configuration not stated): 0.149%; for `Clc1ccc(C(Cl)(Cl)Cl)cc1Cl`: 0.054%.
As for `Nc1nc(N)nc(Cl)n1`, the “fluorescence, % of fluorescent control” value was -0.0615%.
Turning to `ClCBr`, the “fluorescence, % of fluorescent control” value is -0.0756% [at 95.7 µM].
As for `CC(Cc1ccc2c(c1)OCO2)NO` (configuration not stated), the “fluorescence, % of fluorescent control” value is 0.972% [at 95.7 µM].
With `C[C@H]1[C@H](c2ccc(Cl)cc2)SC(=O)N1C(=O)NC1CCCCC1`, the “fluorescence, % of fluorescent control” value was 0.0435%.
In the case of `CCOP(=O)(OCC)Oc1nc(Cl)c(Cl)cc1Cl`, the “fluorescence, % of fluorescent control” value is -0.076%.
Turning to `C[N+]1(C)[C@@H]2CC[C@H]1CC(OC(=O)C(CO)c1ccccc1)C2` (some centres not stated), the Potency entry was “inactive”.
For the compound `CCOP(=S)(NC(C)C)Oc1ccccc1C(=O)OC(C)C` (configuration not stated), the “fluorescence, % of fluorescent control” value is 0.0229%.
Still for that read-out and setting: the same measure for `O=S1(=O)OCC2C(CO1)C1(Cl)C(Cl)=C(Cl)C2(Cl)C1(Cl)Cl` (configuration not stated): -0.156%; for `O=C(O)CCCCCCNC1c2ccccc2CCc2ccccc21`: -0.0174% [at 46 µM]; for `Cc1cnc2c(C(=O)O)c(Cl)ccc2c1`: 0.035%.
On the same count and under the same terms, the same measure for `C#CCO`: -0.0007%; for `CCCCCCCc1ccc(O)cc1`: -0.0326%.
Still for that read-out and setting: the same measure for `S=C=NCCc1ccccc1`: 0.724%; for `CC1=C2C[C@H]3[C@@H](CC=C4C[C@@H](O)CC[C@@]43C)[C@@H]2CC[C@]12O[C@@H]1C[C@H](C)CN[C@H]1[C@H]2C`: 0.0033% [at 46 µM]; for `FC(F)C(F)(F)OCC(Cn1cncn1)c1ccc(Cl)cc1Cl` (configuration not stated): -0.163%.
`CCCCN(CCCC)C(=S)[S-].CCCCN(CCCC)C(=S)[S-].[Ni+2]`: the “fluorescence, % of fluorescent control” value is 0.0072% [at 46 µM].
Still for that read-out and setting: with `COC(=O)/C=C(\C)OP(=O)(OC)OC` the figure was 0.0375%.
